WRN helicase inh: qHTS for Inhibitors of WRN Helicase. WRN helicase unwinding, fluorescent forked duplex, kinetic. Potency, µM (highest dose often 114 µM), for the others: at the top dose activity change, negative = inhibition, usual class: inhibitors. actives 0.46% (n = 360,000); further: potency means the concentration at half of the fitted maximal effect; nearly all actives have a fitted effect of over 55% in size
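Kinetic red-fluorescence monitoring (525/598 nm) tracks WRN helicase activity after 100 nM fluorophore-quencher forked duplex and 2 mM ATP are added to 20 nM enzyme pretreated 15 min at room temperature with compound.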
PLK1 PBD inh: qHTS for Inhibitors of PLK1-PDB (polo-like kinase 1 - polo-box domain): Primary Screen; Plk1 PBD binding of FITC phosphopeptide, fluorescence polarization; Potency, µM, without a hit: max response, negative = inhibition, most hits filed as inhibitors; actives 2.8% (n = 360,000); Serine/threonine-protein kinase PLK1 (Homo sapiens), P53350; further: potency means the concentration at half of the fitted maximal effect; series mostly up to about 57 µM; nearly all actives have a fitted effect of over 65% in size
USP1 inh: Inhibitors of USP1/UAF1: Primary Screen; recombinant USP1/UAF1, Ub-Rhodamine cleavage fluorescence; Potency, µM (highest dose often 57.1 µM), without a hit: at the top dose activity change, negative = inhibition, most hits filed as inhibitors; actives 0.23% (n = 390,000); AID 743255, 2014; further: potency means the concentration at half of the fitted maximal effect; nearly all actives have a fitted effect of over 60% in size
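Step one: compound is pinned into 1nM USP1/UAF1 in HEPES pH 7.8 buffer with TCEP. Step two: 15 min room-temperature incubation. Step three: Ub-Rho (150nM final) starts cleavage, tracked by fluorescence over six one-minute reads.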
PI5P4Ka inh: qHTS for Inhibitors of phosphatidylinositol 5-phosphate 4-kinase (PI5P4K); Phosphatidylinositol 5-phosphate 4-kinase type-2 alpha (Homo sapiens), P48426; PI5P4Kalpha enzyme, ADP-Glo luminescence, 60 min; active compounds read low; max response, %; actives 1.2% (n = 330,000); active means max response of -50% or lower; inconclusive means between -30% and -50%; inactive means -30% or higher; further: value at the top dose of about 77 µM
Target sequence (P48426 whole entry, looked up): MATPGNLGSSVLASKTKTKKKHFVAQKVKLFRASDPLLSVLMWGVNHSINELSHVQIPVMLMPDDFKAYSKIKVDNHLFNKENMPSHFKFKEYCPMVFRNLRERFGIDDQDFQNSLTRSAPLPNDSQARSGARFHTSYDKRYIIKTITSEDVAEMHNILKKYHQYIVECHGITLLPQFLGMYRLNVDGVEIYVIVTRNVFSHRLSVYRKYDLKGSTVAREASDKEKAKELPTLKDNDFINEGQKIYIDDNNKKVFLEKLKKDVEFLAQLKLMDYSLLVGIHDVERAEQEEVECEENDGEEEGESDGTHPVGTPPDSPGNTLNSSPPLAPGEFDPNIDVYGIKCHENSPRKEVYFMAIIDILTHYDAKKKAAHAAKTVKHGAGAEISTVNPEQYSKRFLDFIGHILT
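Quantitative HTS of the MLSMR library against PI5P4Kalpha with substrate. ATP added last at 5 microM final; room temperature, 60 minutes. Remaining ATP depleted, ADP converted and read as luminescence.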
USP2a block: qHTS Assay for Inhibitors of Ubiquitin-specific Protease USP2a Using CHOP2 as the Reporter; Ubiquitin carboxyl-terminal hydrolase 2 (Homo sapiens), O75604; USP2 core, Ub-CHOP2 coupled fluorogenic reporter, 485/531; Potency, µM (titrated, usually from 38.3 µM), for inactives: top-dose activity change, negative = inhibition, hits mostly inhibitors; actives 0.01% (n = 330,000);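 further: potency means the concentration at half of the fitted maximal effect; plate controls were DMSO wells for no effect and full inhibition by NEM control for full effect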
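Deubiquitinase activity read as fluorescence (485/531 nm) after Ub-CHOP2 cleavage activates the enterokinase reporter on its substrate; USP2 core 10nM, Ub-CHOP2 and substrate 25nM each, 30min compound preincubation then 60min RT; data normalized to NEM, curves fitted.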
Starred values were filed as active, the others as inactive; [ ] = another dose, or the depositor's remark. Shown are actives, neighbours in structure and some others; about 3.3% of the full set was active somewhere. Unless noted, the call rests on the fitted dose curve; in most records, active means well fitted curve in the direction sought with a large enough effect; inconclusive means small, poorly fitted or top-dose-only effect, or another doubt; inactive means no such curve, though single readings can be large; an effect the other way counts as inactive or inconclusive. Unless noted, on the % scale 0 is the no-effect control and ±100 the full control effect.

What do the screens show for `COc1ccc(S(=O)(=O)n2nc(OC(=O)c3ccncc3)cc2N)cc1`?
WRN helicase inh: 1%; PLK1 PBD inh: 27µM*; USP1 inh: -20%; PI5P4Ka inh: -14; USP2a block: 1%

How did Cc1ccc(NC(=O)CSc2nnc(-c3ccc([N+](=O)[O-])cc3)o2)c(C)c1 do in these assays?
USP1 inh: -26%

What do the screens show for `O=C(O)/C=C/C(=O)NCCCc1ccccc1`?
WRN helicase inh: 1%; PLK1 PBD inh: 27µM*; USP1 inh: -19%; PI5P4Ka inh: inconclusive; USP2a block: 13%

Results for O=[N+]([O-])c1ccc(Cl)c2c1C1C=CCC1C(c1ccccn1)N2 (stereo not given) ?
WRN helicase inh: inconclusive; PLK1 PBD inh: -23%; USP1 inh: inconclusive; PI5P4Ka inh: -16; USP2a block: -2%

Results for CCN(CC)c1ccc(C(=O)O)cc1 ?
WRN helicase inh: -5%; PLK1 PBD inh: -7%; USP1 inh: 3%; PI5P4Ka inh: 7; USP2a block: 0%

How did CCCn1c2ccccc2c2cnn(CC(=O)Nc3ccccc3OC)c(=O)c21 do in these assays?
USP1 inh: 2%

What do the screens show for `O=C(O)CCCN1C(=O)C(=O)/C(=C(/O)c2ccccc2)C1/C=C/c1ccccc1` (stereo not given)?
WRN helicase inh: -4%; PLK1 PBD inh: 13µM*; USP1 inh: -24%; PI5P4Ka inh: inconclusive; USP2a block: -2%

How did COc1cccc2c1C(=O)c1ccc3ccccc3c1C2=O do in these assays?
WRN helicase inh: inconclusive; PLK1 PBD inh: -16%; USP1 inh: -9%; PI5P4Ka inh: 14; USP2a block: 3%

Results for CCc1ccc(/C(C)=N/NC(=O)CNC(=O)/C=C/c2ccco2)cc1 ?
WRN helicase inh: 28µM*; PLK1 PBD inh: inconclusive; USP1 inh: -7%; PI5P4Ka inh: -84*

What do the screens show for `Cc1cc(SCC(=O)N/N=C/c2ccc(O)cc2O)nc2ccccc12`?
WRN helicase inh: -9%; PLK1 PBD inh: -19%; USP1 inh: -15%; PI5P4Ka inh: -13; USP2a block: 2%

How did COc1ccc(-c2nsc(SCC(=O)Nc3cc(C)on3)n2)cc1 do in these assays?
WRN helicase inh: 6%; PLK1 PBD inh: 9.5µM*; USP1 inh: -19%; PI5P4Ka inh: -17; USP2a block: 3%

How did COc1ccccc1CNC(=O)Cc1c(C)c2c(cc(C)c3c(C)coc32)oc1=O do in these assays?
USP1 inh: -6%

How did O=C(c1cccs1)N(Cc1ccco1)Cc1cc2ccccc2[nH]c1=O do in these assays?
WRN helicase inh: 0%; PLK1 PBD inh: 27µM*; USP1 inh: -16%; PI5P4Ka inh: -28; USP2a block: 0%

What do the screens show for `CN(C)c1ccc(CNC(=O)c2cnc3sc(N4CCOCC4)nn3c2=O)cc1`?
USP1 inh: 20%

How did C/C(=N\NC(=O)CC#N)C1COc2ccccc2O1 (stereo not given) do in these assays?
WRN helicase inh: 5%; PLK1 PBD inh: 21µM*; USP1 inh: -12%; PI5P4Ka inh: -3; USP2a block: 1%

Results for CCOc1ccc(N2C(=O)C3CCCN3C2=S)cc1 (stereo not given) ?
WRN helicase inh: 1%; PLK1 PBD inh: 21µM*; USP1 inh: -3%; PI5P4Ka inh: -3; USP2a block: 1%

What do the screens show for `O=C(O)c1ccc(-c2nc(-c3cccc(C(F)(F)F)c3)cs2)cc1`?
WRN helicase inh: -7%; PLK1 PBD inh: inconclusive; USP1 inh: -22%; PI5P4Ka inh: -18; USP2a block: 1%

What do the screens show for `CSCCOC(=O)C1=C(C)Nc2ccc(C)cc2S1`?
WRN helicase inh: -5%; PLK1 PBD inh: 19µM*; USP1 inh: -3%; PI5P4Ka inh: -1; USP2a block: -4%
